Assays:
Assay in all cases: log2 ratio of Biotin-Ahx-Ub-VS probe labelling (fragment/DMSO); higher = less target engagement (more negative = stronger competition), active = hit call of the paper (q ≤ 0.05, log2 ratio ≤ -1)
Conditions in all cases: compound concentration: 200 uM; treatment time: 3 h
[1] = molecular target: USP34 (UniProt Q70CQ2)
How it was run: (§1)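 Global-median-normalised Spectronaut label-free quantities were compared by unpaired t-test, and values are average log2 ratios of fragment over vehicle. Only proteins with ≥2 unique peptides were used. HEK293T lysate (495 µg per sample) was treated in triplicate with fragment at 200 µM or vehicle for 3 h and then with Biotin-Ahx-Ub-VS at 0.5 µM final for 1 h. Labelled DUBs were then NeutrAvidin-enriched, digested with LysC and trypsin, and run by diaPASEF LC-MS/MS.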

[2] = molecular target: T1, USP36 (UniProt Q9P275)
T1 sequence (whole entry): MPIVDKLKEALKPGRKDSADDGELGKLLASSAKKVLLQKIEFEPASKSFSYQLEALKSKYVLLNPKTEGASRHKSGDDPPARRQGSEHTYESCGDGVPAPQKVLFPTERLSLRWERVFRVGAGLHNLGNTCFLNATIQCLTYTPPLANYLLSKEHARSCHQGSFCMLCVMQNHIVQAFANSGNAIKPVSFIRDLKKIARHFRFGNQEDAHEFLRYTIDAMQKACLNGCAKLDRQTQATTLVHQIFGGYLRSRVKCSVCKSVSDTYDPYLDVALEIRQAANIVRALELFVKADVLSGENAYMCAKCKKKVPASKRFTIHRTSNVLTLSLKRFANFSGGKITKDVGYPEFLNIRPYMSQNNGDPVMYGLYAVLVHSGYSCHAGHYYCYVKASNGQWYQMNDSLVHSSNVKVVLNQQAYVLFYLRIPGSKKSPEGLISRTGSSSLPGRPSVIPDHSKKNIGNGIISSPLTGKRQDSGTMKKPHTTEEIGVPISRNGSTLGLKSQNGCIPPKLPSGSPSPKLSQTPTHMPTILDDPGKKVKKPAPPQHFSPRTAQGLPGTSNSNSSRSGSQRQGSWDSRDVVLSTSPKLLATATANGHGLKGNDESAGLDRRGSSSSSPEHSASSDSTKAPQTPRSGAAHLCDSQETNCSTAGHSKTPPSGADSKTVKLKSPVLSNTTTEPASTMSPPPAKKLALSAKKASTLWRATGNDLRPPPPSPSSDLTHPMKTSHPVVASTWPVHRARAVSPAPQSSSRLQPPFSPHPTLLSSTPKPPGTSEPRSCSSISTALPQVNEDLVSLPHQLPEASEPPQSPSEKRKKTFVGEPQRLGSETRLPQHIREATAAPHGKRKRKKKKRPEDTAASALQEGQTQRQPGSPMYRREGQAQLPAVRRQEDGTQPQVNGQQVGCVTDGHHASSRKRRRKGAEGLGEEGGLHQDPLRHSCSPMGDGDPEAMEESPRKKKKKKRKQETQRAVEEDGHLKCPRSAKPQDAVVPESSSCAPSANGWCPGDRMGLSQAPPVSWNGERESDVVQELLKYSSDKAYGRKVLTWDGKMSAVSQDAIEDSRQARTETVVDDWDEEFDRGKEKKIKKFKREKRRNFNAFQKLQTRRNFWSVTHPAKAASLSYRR
How it was run: as §1

[3] = molecular target: T2, USP38 (UniProt Q8NB14)
T2 sequence (whole entry): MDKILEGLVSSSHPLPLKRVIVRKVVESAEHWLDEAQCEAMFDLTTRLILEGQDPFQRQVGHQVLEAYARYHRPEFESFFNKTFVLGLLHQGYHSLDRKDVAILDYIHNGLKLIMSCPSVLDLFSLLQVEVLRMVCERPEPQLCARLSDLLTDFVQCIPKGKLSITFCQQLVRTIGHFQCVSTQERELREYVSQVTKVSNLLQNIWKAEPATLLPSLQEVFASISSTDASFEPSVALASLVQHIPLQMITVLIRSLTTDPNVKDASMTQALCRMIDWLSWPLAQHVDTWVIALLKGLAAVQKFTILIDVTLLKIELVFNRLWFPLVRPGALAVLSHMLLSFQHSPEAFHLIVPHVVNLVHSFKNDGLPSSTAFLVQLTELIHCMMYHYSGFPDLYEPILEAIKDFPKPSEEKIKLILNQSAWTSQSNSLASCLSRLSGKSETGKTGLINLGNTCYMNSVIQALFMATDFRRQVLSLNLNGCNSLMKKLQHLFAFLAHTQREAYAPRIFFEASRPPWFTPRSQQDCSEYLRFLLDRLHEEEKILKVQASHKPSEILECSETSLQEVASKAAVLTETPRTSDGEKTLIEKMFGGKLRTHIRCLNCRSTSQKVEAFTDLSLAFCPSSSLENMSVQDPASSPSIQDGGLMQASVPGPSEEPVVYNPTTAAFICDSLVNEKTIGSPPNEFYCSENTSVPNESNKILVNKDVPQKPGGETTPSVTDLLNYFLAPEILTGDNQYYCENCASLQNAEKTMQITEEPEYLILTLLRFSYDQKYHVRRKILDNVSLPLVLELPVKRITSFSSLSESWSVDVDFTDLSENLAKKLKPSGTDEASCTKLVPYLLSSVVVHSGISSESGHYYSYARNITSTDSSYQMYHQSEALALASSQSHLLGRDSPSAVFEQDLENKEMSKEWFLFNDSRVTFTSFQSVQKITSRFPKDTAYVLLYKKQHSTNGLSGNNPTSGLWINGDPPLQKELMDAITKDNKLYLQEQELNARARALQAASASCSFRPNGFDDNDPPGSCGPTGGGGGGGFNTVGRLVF
How it was run: as §1

[4] = molecular target: T3, USP39 (UniProt Q53GS9)
T3 sequence (whole entry): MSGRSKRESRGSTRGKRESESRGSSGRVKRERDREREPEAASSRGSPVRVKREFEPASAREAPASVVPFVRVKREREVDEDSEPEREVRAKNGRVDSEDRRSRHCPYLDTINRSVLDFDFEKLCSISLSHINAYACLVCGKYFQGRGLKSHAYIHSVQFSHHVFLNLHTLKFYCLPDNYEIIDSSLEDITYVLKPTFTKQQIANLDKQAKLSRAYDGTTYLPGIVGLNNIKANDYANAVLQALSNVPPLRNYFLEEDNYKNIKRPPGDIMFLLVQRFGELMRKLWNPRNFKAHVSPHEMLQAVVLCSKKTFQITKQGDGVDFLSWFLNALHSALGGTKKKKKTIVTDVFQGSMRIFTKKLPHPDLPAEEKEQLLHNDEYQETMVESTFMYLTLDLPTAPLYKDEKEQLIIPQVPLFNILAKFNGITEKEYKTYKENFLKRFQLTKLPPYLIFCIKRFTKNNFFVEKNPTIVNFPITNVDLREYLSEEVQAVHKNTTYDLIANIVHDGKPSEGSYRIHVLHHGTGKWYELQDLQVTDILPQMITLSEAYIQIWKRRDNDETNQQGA
How it was run: as §1

[5] = molecular target: T4, USP4 (UniProt Q13107)
T4 sequence (whole entry): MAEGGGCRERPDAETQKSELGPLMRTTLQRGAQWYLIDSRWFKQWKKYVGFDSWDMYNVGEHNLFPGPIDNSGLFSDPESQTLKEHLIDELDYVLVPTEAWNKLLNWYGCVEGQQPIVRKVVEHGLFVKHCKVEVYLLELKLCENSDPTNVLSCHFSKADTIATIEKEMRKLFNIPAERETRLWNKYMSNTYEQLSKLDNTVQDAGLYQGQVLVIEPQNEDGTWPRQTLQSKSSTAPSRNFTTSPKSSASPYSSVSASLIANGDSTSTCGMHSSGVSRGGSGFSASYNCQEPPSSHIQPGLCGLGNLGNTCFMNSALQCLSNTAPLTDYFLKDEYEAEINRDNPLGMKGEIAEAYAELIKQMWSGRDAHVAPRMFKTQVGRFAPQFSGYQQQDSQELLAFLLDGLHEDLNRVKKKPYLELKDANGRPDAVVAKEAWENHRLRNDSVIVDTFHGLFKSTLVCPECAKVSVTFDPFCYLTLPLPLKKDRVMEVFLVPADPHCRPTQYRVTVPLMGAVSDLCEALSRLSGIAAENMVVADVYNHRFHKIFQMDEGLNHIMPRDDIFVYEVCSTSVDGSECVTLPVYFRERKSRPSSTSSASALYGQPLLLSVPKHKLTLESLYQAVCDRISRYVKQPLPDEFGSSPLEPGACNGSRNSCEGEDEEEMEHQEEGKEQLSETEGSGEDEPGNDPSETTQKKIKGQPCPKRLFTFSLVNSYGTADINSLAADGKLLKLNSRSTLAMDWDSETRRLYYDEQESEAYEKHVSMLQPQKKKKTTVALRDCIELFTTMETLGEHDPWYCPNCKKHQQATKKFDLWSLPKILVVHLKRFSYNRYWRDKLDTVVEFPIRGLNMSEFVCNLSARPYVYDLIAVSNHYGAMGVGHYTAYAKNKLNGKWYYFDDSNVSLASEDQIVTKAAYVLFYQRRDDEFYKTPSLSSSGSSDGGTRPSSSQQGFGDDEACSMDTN
How it was run: as §1

Measured: log2 ratio of Biotin-Ahx-Ub-VS probe labelling

USP34, sequence (Q70CQ2 whole entry, the tested form may be a part): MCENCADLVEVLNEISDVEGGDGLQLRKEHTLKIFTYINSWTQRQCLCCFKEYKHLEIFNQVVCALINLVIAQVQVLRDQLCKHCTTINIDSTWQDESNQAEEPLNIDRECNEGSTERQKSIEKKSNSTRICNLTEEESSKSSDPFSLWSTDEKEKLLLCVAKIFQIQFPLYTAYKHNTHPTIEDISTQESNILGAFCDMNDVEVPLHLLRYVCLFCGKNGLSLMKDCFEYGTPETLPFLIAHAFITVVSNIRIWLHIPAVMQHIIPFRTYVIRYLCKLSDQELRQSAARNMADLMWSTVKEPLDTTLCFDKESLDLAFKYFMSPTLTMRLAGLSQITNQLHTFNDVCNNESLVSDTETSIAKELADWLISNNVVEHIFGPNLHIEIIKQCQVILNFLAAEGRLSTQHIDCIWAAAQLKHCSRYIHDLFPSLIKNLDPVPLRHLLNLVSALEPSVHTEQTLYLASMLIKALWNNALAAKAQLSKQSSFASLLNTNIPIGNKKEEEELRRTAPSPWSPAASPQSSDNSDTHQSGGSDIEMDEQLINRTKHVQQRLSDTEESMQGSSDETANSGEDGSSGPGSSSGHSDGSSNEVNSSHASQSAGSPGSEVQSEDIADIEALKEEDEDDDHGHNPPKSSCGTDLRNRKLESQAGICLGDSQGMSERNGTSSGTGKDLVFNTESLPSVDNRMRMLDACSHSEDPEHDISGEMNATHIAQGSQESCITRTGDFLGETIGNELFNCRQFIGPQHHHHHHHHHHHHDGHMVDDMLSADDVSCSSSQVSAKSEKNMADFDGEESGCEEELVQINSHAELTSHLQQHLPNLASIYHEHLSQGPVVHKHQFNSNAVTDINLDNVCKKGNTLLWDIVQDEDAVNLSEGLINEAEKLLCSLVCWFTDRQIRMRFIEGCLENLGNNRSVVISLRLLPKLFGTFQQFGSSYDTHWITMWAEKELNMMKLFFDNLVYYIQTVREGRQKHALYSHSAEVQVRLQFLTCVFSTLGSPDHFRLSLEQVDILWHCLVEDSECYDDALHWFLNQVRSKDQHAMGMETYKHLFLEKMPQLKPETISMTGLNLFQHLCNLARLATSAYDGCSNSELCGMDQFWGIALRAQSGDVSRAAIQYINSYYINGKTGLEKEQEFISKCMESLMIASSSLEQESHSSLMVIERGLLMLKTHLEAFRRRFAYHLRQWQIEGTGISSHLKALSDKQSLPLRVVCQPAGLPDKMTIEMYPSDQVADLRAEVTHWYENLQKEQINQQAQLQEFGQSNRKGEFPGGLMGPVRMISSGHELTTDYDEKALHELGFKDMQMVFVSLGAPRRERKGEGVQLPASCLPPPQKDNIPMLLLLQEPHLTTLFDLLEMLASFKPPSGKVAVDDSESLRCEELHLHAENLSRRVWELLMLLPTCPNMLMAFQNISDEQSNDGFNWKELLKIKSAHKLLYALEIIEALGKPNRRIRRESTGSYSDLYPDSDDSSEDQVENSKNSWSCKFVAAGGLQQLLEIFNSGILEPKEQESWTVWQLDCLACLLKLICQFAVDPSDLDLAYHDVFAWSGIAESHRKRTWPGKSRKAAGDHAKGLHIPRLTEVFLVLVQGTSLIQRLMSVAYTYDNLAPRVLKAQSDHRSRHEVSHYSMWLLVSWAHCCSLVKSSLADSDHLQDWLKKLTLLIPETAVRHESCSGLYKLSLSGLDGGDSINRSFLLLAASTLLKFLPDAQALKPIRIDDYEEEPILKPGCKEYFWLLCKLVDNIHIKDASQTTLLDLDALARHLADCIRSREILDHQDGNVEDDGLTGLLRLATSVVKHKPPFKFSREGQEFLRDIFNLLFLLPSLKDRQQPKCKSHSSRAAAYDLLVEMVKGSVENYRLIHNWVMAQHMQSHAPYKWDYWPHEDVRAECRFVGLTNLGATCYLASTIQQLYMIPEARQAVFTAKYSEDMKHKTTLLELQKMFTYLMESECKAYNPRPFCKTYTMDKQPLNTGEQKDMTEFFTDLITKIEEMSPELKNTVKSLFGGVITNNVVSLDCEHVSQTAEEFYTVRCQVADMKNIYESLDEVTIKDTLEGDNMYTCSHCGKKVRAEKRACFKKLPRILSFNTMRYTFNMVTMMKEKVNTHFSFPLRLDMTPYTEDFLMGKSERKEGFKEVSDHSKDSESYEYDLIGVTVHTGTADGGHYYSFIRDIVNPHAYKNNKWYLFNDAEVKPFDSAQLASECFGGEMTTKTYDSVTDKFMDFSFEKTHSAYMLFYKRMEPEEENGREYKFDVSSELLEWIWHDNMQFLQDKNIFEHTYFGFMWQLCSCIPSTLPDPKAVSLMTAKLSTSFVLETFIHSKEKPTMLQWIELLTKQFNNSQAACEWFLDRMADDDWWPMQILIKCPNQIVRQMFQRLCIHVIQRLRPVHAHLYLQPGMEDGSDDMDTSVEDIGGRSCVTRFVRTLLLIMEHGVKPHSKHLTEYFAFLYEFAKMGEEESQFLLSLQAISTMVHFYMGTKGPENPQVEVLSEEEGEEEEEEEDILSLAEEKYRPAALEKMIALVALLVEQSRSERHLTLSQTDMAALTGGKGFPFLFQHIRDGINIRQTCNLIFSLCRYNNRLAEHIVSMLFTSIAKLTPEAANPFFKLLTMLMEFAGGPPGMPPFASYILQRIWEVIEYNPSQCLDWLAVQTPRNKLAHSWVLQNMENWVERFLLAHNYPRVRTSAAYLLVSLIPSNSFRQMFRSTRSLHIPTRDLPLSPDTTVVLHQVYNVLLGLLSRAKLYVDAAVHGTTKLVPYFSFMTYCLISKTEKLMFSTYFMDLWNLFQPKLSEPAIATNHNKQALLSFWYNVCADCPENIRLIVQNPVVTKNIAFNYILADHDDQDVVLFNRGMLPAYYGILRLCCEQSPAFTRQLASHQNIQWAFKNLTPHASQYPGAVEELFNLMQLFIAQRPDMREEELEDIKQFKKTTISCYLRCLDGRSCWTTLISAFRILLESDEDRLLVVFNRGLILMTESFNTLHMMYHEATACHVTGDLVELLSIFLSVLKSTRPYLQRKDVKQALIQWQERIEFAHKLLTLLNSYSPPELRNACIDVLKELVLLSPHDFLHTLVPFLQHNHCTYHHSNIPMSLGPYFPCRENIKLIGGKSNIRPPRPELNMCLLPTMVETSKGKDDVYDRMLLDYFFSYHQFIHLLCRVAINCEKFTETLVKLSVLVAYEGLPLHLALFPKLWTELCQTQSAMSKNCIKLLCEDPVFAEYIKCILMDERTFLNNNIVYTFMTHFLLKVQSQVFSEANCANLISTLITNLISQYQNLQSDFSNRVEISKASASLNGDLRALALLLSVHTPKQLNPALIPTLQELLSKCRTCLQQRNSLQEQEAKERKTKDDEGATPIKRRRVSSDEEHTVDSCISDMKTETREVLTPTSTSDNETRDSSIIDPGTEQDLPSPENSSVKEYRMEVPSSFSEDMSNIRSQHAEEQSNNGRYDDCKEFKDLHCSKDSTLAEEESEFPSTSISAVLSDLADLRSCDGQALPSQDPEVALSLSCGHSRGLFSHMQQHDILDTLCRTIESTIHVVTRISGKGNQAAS

N#Cc1cnn(-c2ccccc2)c1NC(=O)CCl
inactive: [1] 0.0145 | [2] -0.28 | [3] -0.229 | [4] -0.0134 | [5] -0.24
